VP16 counter = inhibits Gal4-VP16 luciferase reporter, ROR gamma counter-screen; AID 2546; Drosophila S2 Gal4-VP16 UAS-luciferase, luminescence, 20 h; 3.5% of 310,000 active; Potency, µM (highest dose often 53.6 µM), without a hit: top-dose activity, negative = inhibition, usual class: inhibitors;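 also: Gal4-VP16 expression switched on by copper sulfate through the metallothionein promoter; potency is read from the fitted curve at half-maximal effect; % is scaled to controls: 0 for no effect and ±100 for the full control effect; nearly all actives have a fitted effect of over 50% in size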
IL-1B inflam inh = inhibitors of inflammasome signaling (IL-1 beta secretion); 4.7% of 360,000 active; activity change, % at 57.5 µM; THP-1 LPS/ATP IL-1B secretion, AlphaLISA, 16 h; active compounds read low; in the data active = activity change below about -50%; inconclusive = mostly about -30% to -49%; also: % is scaled to controls: 0 for no effect and ±100 for the full control effect
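Secreted IL-1B measured by AlphaLISA bead assay after 16 h compound exposure of THP-1 cells; compounds (final up to 57.5 uM) added 1 h before LPS (250 ng/mL) and ATP (1.25 mM) stimulation; lower signal means less secretion.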
RORg inh = blocks mouse ROR gamma transcriptional activity | P51450 | Drosophila S2 Gal4-RORgamma UAS-luciferase reporter, 20 h | Potency, µM (highest dose often 53.6 µM), inactives show at the top dose activity change, negative = inhibition, actives largely listed as inhibitors | 5.4% of 310,000 active; also: potency is read from the fitted curve at half-maximal effect; % is scaled to controls: 0 for no effect and ±100 for the full control effect; nearly all actives have a fitted effect of over 60% in size
Target sequence (P51450 whole entry, looked up, the tested form may be a part): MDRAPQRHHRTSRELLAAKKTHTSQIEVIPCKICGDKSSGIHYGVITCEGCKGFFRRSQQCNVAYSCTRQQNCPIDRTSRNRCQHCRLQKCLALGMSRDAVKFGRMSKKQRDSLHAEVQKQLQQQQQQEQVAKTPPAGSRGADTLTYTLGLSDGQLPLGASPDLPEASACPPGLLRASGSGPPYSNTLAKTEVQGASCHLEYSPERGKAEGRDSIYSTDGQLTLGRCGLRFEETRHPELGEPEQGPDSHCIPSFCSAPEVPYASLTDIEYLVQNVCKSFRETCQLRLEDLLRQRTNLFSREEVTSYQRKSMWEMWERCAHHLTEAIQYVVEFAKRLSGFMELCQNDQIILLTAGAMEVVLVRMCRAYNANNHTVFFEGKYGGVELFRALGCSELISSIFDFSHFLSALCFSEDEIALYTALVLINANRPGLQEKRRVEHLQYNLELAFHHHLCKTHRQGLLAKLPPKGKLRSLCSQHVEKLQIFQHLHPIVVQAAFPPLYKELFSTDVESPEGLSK
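Luciferase reporter read in Schneider cells carrying Gal4-RORγ (mouse) and UAS-Photinus luciferase; cells given compound 1 h before 700 uM copper sulfate induction, then incubated 20 h at ambient temperature.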
SW480 rerep = inducers of DNA re-replication in SW480 colon cancer cells. 1.8% of 340,000 active. Potency, µM (doses to about 46.1 µM), without a hit: at the top dose re-replication activation, hits mostly activators. SW480 DNA re-replication, Hoechst DNA content imaging, 48 h. AID 624297; also: potency is read from the fitted curve at half-maximal effect; % of control where 0% means no effect; nearly all actives have a fitted effect of over 55% in size
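Hoechst fluorescence of nuclei (405 nm excitation, 500-530 nm emission) measured by plate-scanning imager after 48 hr compound exposure at 37 C; re-replication scored as increased number of nuclei with elevated intensity.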
MCF10A rereplic = DNA re-replication induction in MCF 10a cells. MCF 10A DNA re-replication, Hoechst nuclear intensity, 48 h. Potency, µM (highest dose often 46.1 µM), for inactives: at the top dose activity, positive = re-replication, actives largely listed as activators. 2.9% of 350,000 active; also: potency is read from the fitted curve at half-maximal effect; % of control where 0% means no effect; nearly all actives have a fitted effect of over 50% in size
Active calls of the source: *; ? = inconclusive; / = no result shown; [ ] = dose if it differs, or a comment. The list is not random: actives were taken first. Their share in the collection is about 11%. Unless noted, calls follow the shape of the dose curve; as a rule, active = well fitted curve in the direction sought with a large enough effect; inconclusive = small, poorly fitted or top-dose-only effect, or another doubt; inactive = no such curve, though single readings can be large; an effect the other way counts as inactive or inconclusive.

SMILES | VP16 counter | IL-1B inflam inh | RORg inh | SW480 rerep | MCF10A rereplic
O=C(c1cc([N+](=O)[O-])ccc1Cl)N1CCN(c2ccccc2)CC1 | -3.2% | -7.8 | 16.9% | -2.0% | -1.1%
Cc1cc(-c2ccccc2)n(-c2cc(N/N=C/c3ccccc3O)ncn2)n1 | 5.62µM* | 49.5 | 11.2µM* | ? | 2.06µM*
Nc1ncnc(N)c1N=Nc1ccccc1 | 0.0% | -59.9* | 43.1% | ? | -2.3%
CCCCNC(=S)NNC(=O)c1nn(C)c(C)c1Cl | -9.2% | -1.0 | ? | -2.0% | 0.4%
O=C(CCCCCn1c(=S)[nH]c2ccc(N3CCOCC3)cc2c1=O)NCc1ccc(Cl)cc1 | 7.2% | 2.4 | ? | ? | 6.51µM*
CCCCN(C)c1c(C)nc2ccc(C(=O)N(C)Cc3ccco3)cn12 | / | -2.6 | / | / | /
CC1(C(=O)NCCCNc2ncc(C(F)(F)F)cc2Cl)C=CC2(CCCCC2)N1C(=O)c1ccccc1 (stereo unspecified) | -18.9% | / | 1.8% | / | /
CCOC(=O)c1cnc(-n2nc(C)cc2C)nc1NNc1cc(-c2ccccc2)nc(C)n1 | 0.1µM* | / | 0.0891µM* | / | /
CC(C)CC(=O)Nc1ccccc1N1CCN(c2ccc(F)cc2)CC1 | -6.6% | 0.0 | 21.9% | 0.7% | 15.4%
O=C(CN1C(=O)C(=O)N(Cc2ccccc2)C1=O)Nc1cc(Cl)cc(Cl)c1 | ? | 68.4 | ? | 18.4µM* | ?
COc1ccc(N(C(=O)c2snc(C(N)=O)c2N)C(C(=O)NCc2ccccc2)c2ccc(O)cc2)cc1 (stereo unspecified) | 23.3% | -20.9 | 16.0% | -0.6% | ?
CC1CC1c1ccc(/C=C(\C#N)C(=O)Nc2ccc(Cl)cc2)o1 (stereo unspecified) | 3.9% | -13.9 | 30.9% | 11.9% | 10.5%
CCCCc1ccc(NC(=S)N2CCCC(C)C2)cc1 (stereo unspecified) | ? | ? | 5.01µM* | -8.9% | 7.7%
CCC(=O)Nc1cccc(C(=O)/C=C/c2ccc(F)cc2)c1 | ? | -80.1* | ? | 10.3µM* | ?
COc1ccccc1NS(=O)(=O)c1cc([N+](=O)[O-])ccc1N/N=C/c1c(C)[nH]c2ccccc12 | -8.4% | 35.2 | -8.4% | 11.8% | ?
O=C1OCC(c2ccc(Cl)s2)=C1c1ccccc1[N+](=O)[O-] | -8.1% | -65.3* | 2.6% | -0.9% | 4.0%
CCCc1cc(-c2[nH]ncc2-c2ccc3c(c2)OCCCO3)c(O)cc1OC | ? | / | 3.55µM* | / | /
CC1CC(C)CN(C(=O)c2cc3cc(Br)cc(Br)c3o2)C1 (stereo unspecified) | -0.4% | -69.6* | 14.8% | -2.7% | ?
CCc1noc(C)c1C(=O)Nc1nc2ccc(F)cc2s1 | / | 47.8 | / | -387.3% | ?
COc1ccc(CSCCc2n[nH]c(=S)n2-c2ccccc2)cc1C | -8.4% | 30.5 | ? | -6.8% | 11.7%
CCCNC(=O)C1(C)CCCN(C(=O)c2cc(F)ccc2C)C1 (stereo unspecified) | / | 0.0 | / | / | /
Cc1ccc2nc(-c3cccc(NC(=O)c4ccc5c(c4)OCCO5)c3)oc2c1 | -3.7% | 4.9 | ? | -2.4% | 18.4µM*
CC1CCc2sc(C(=O)NNC(=S)NC3CC3)cc2C1 (stereo unspecified) | -18.3% | -0.9 | ? | -7.0% | 0.7%
CCOC(=O)c1cnc(-n2nc(C)cc2C)nc1NNc1ncc(-c2ccccc2)cn1 | ? | 49.9 | 5.62µM* | 18.5% | 11.4%
Cc1nn(-c2ccccc2Cl)c(Cl)c1/C=N/Nc1nc2ccccc2s1 | 0.316µM* | 12.1 | 1µM* | 1.7% | 5.1%
SMILES | VP16 counter | IL-1B inflam inh | RORg inh | SW480 rerep | MCF10A rereplic
Cc1cc(C)c2nc(NC(=O)c3cc(C)on3)sc2c1 | ? | -9.9 | 4.47µM* | -7.7% | 1.4%
CC1(C)SC2c3ccccc3C(=O)N2[C@@H]1C(=O)O (stereo partly specified) | 2.3% | -4.2 | -22.4% | -6.5% | 4.8%
Fc1ccc(C(c2ccc(F)cc2)N2CCN(CC=Cc3ccccc3)CC2)cc1 | / | / | / | 10.6% | ?
COC(=O)c1ccccc1NC(=S)NC(=O)CC(C)C | ? | 16.1 | 12.6µM* | -0.7% | -0.3%
CC(=O)NC(c1ccc(F)c(F)c1)c1nc(-c2ccccc2C)cs1 (stereo unspecified) | / | 25.9 | / | / | /
N#C/C(=C(/O)CN1C(=O)c2ccccc2C1=O)c1nc2ccccc2[nH]1 | ? | 12.4 | 11.2µM* | -2.0% | 5.7%
CC1(C(=O)Nc2ccccc2)CCN1C(=O)CCc1ccc(Cl)cc1Cl (stereo unspecified) | / | -6.1 | / | / | /
OC(Cc1cccc(C=NN2CCOCC2)n1)(C(F)(F)F)C(F)(F)F | / | -7.2 | / | / | /
Cc1cc(=O)n2[nH]c(N)c(N=Nc3ccccc3F)c2n1 | 10.6% | 9.8 | 10µM* | -3.7% | ?
Cc1ccc(NCC(=O)NNC2=NCCC2)c(C)c1 | 11.2µM* | 29.4 | 8.91µM* | -11.0% | 7.6%
Cc1ccccc1NC(=O)c1nc[nH]c1C(=O)NCc1ccccc1 | 5.01µM* | -1.4 | 2.82µM* | 2.3% | 20.1%
Cc1cccc(NC(=S)NC2CC3CCC(C2)N3Cc2ccco2)c1 (stereo unspecified) | -3.7% | -0.5 | -39.1% | -1.5% | -2.0%
COc1ccc(Oc2nc(C)cc(C)c2C#N)cc1 | 25.1% | 33.5 | -10.8% | -1.2% | 20.5%
O=C(NC1CCCc2c1cnn2-c1ccccc1F)c1ccccc1N1CCOCC1 (stereo unspecified) | -2.9% | ? | 1.6% | -6.3% | -25.6%
CC(C)CNC(=O)CSc1ccc(Cl)cc1 | 3.2% | 14.9 | -5.3% | 1.4% | -0.1%
C=CCNc1nc(N(c2ccccc2)c2ccccc2)nc(-n2ccnc2)n1 | -12.7% | 53.0 | 11.2µM* | -24.1% | ?
Cc1ccc(NC(=S)NCCSc2ccc(Cl)cc2)cc1 | 0.891µM* | -91.3* | 0.794µM* | 0.5% | ?
CCn1c(CN2c3ccccc3Sc3ccccc32)n[nH]c1=S | ? | -13.6 | 2.82µM* | 2.5% | ?
CN(C)CCCN1C(=O)c2cc3ccccc3cc2C1=O | -0.5% | -5.6 | 9.6% | -3.1% | -0.3%
CCC(C)N1CCC2(CC1)N=c1c(c3c4c5c(C)c(O)c3c(O)c1=NC(=O)C(C)=CC=C[C@H](C)[C@H](O)[C@@H](C)[C@@H](O)[C@@H](C)[C@H](OC(C)=O)[C@H](C)[C@@H](OC)C=CO[C@@](C)(O5)C4=O)N2 (stereo partly specified) | / | ? | / | ? | -5.5%
CCN(CC)C(=O)C1=C(C)N(CCC2=CCCCC2)C(=O)C(CC(=O)NC2CCCC2)C1 (stereo unspecified) | / | 10.3 | / | / | /
Cc1cccc(-n2ncc3c2CCCC3NC(=O)c2ccc[n+]([O-])c2)c1C (stereo unspecified) | ? | 20.4 | 34.1% | ? | 12.8%
NC(=O)C1(N2CCCCC2)CCN(CC(=O)Nc2ccccc2Sc2ccccc2)CC1 | -5.2% | -78.6* | 27.3% | -0.2% | 8.2%
CNC(=S)N/N=C/c1c(C)c(C(=O)c2ccc(F)cc2)n2ccccc12 | 7.94µM* | 58.9 | 5.01µM* | 20.9% | 16.5%
